# What was measured:
# Assay in all cases: PBM binding z-score (relative to random genomic background probes); higher = stronger binding; sequences stand for … in GC…GCGATTGACAGCGTAGAATGAAGG
# [1] = system: RARb homodimer (NR concentration 270 nM)
# Procedure, shortened: (§1)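 Regression normalization was applied to scanned fluorescence from custom Agilent 4×180K protein-binding microarrays. Before scanning, arrays were incubated 1 h with ligand-free nuclear receptor dimers, and binding was detected with antibodies against each partner (one per run). Binding z-scores use the random background probes as reference.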
# [2] = system: RARg:RXRa (NR concentration 270 nM, RXRa partner concentration 90 nM)
# Procedure, shortened: as §1
# [3] = system: RARg homodimer (NR concentration 270 nM)
# Procedure, shortened: as §1
# [4] = system: RXRa DBDmut IVT, anti-RXR (DBD mutation: RXRa K156A/R161A, NR concentration 90 nM)
# Procedure, shortened: as §1
# [5] = system: RXRa homodimer (NR concentration 180 nM)
# Procedure, shortened: as §1
# [6] = system: THRa:RXRa (NR concentration 90 nM, RXRa partner concentration 90 nM)
# Procedure, shortened: as §1
# [7] = system: THRa homodimer (NR concentration 90 nM)
# Procedure, shortened: as §1
# [8] = system: VDR homodimer (NR concentration 270 nM)
# Procedure, shortened: as §1
Sequence,PBM binding z-score [1],PBM binding z-score [2],PBM binding z-score [3],PBM binding z-score [4],PBM binding z-score [5],PBM binding z-score [6],PBM binding z-score [7],PBM binding z-score [8]
CCTAGTTGGTCAAGGTCACAAACGCTATAGGTAC,4,4.1,4.24,1.87,4.02,4,3.57,3.9
ATACCAAGGTGATCGTGAGGTCGTTGCTACTAAC,1.88,2.03,0.891,0.967,1.56,3.25,2.43,3.33
AGAATGAGGTTATTAAGATCAGCGAATTGCGGTC,0.651,1.02,0.64,1.95,1.43,2.07,0.43,0.913
CCTCGGAGGACAACAGGAGGTCAGGGCTGCCAGA,3.69,3.63,3.49,-0.237,2.24,2.96,1.34,0.949
CCTAGCAGGCCAGGGTCACTCATGCATTTCGCTT,2.68,2.82,1.97,0.745,2.96,2.79,1.04,1.31
ATACCAAGGTGATCGTGAGGTCGTTGGTACTAAC,1.55,2.1,0.722,0.424,1.5,3.39,2.22,2.96
CCTAGCAGGGCAGGGTCACTCAAGCATTTCGCTT,3.05,3.61,3.01,0.33,4.08,2.8,0.567,1.75
AGAATCAGGTTACCAAAGATCAGGGAAACGCTTG,0.374,0.744,0.974,0.0556,0.775,1.36,0.124,-0.469
TGAAAGAGGTTAAAGATCAGGGAACGTGGCGTCG,1.1,2.9,1.68,0.56,4.19,1.63,-0.693,0.28
GCTATTAGTTGAAAGGGCAACCGAATGATTCTCG,2.09,1.26,1.37,0.972,1.21,0.664,-0.209,0.624
TCATATAGGTAAATGCTAGGTGTAAGTCCGATCT,-0.036,0.43,0.124,1.47,0.608,0.0134,0.0913,0.144
AGAATGAGTTTATACGTAGATCAGGGAAGAAAGT,-0.157,0.14,0.357,3.89,-0.175,-0.0164,-0.368,3.35
TCTCGGAGGACCCGAAAGGTCAGAGCTCGACATC,4.21,3.92,4.15,0.325,4.04,2.75,0.369,0.435
AATACAGGGTCATCGTAGGCCACAGTACGCACAG,4.02,6,5.52,3.39,6.9,4.93,1.72,3.13

# Reference: the supplement of paper PMC6555819
